Assay outcomes from PubChem.
Most compounds without a hit are left out; they make up all but 22% or so of the library.
CYP2C19 inh – inhibitors of human CYP2C19; CYP2C19 Supersomes, luciferin-H EGE luminescence, 30 min; inhibition, % at 5 µM; 96,000 compounds, 21% hits; AID 778;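 active = CYP2C19 inhibition above a set limit at 5 µM in the primary screen, cut at about 50% in these data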;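 also: plate controls were negative control wells for no effect and 2.5 mM tranylcypromine positive control for full effect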
Target sequence (P33261 whole entry, looked up): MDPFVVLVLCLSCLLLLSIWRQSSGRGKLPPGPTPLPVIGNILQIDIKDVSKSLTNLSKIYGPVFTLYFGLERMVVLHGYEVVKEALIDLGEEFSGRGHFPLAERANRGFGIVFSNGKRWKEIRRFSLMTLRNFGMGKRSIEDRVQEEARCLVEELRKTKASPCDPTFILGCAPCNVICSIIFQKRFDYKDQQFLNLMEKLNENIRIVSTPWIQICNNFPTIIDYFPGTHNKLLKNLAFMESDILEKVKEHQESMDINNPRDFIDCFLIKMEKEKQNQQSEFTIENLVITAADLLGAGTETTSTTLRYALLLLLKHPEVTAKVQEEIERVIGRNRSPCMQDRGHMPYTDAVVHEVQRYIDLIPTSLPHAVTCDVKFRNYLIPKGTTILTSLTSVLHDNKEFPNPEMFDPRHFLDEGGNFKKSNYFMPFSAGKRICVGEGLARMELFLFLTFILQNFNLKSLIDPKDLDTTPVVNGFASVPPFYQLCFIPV
CYP2C19 act – increases human CYP2C19 enzyme activity; P33261; recombinant CYP2C19, luciferin-H EGE luminescence; stronger effect = higher value; 0 = fully inhibited enzyme, 1 = untreated enzyme; activation factor at 5 µM; 96,000 tested, under 10 active; AID 1025;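 active = activation factor of at least 2 at 5 µM in the primary screen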;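 also: 0 = wells with 2.5 mM tranylcypromine and 1 = vehicle-only wells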
CYP2C9 inhib – inhibitors of human CYP2C9; P11712; inhibition, % at 5 µM; 96,000 compounds, 20% hits; CYP2C9 Supersomes, luciferin-H conversion, luminescence;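 active = blocking of liver enzyme CYP2C9 beyond about 50% at 5 µM, limit read from the data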
Measles CPE – protection of cells from measles virus; Measles virus-infected cells, CPE protection, absorbance; protection (pct of control), % at 4 µM; 140,000 compounds, 1.5% hits; AID 841; in the data active = protection mostly above about 24%, no sharp cut-off; inactive = mostly below about 26%
CYP2C9 act – activators of human CYP2C9. activation factor at 5 µM. P11712. AID 1024. 96,000 compounds, 1.4% hits. recombinant CYP2C9, luciferin-H conversion, luminescence; stronger effect = higher value; factor 1 = untreated enzyme, 0 = blocked;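 active = activation factor of 2 or more for CYP2C9 at a 5 µM dose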;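 also: 0 = sulfaphenazole-blocked wells and 1 = vehicle-only wells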
Numbers without * were called inactive; · = not tested or not shown.

SMILES | CYP2C19 inh | CYP2C19 act | CYP2C9 inhib | Measles CPE | CYP2C9 act
COc1ccc(/C=N/n2c(SC)nnc(C(C)(C)C)c2=O)c(OC)c1 | 5.1 | 0.9 | 0.3 | · | 1
CCC1=Nc2cc(C(=O)O)ccc2Sc2ccccc21 | · | · | · | 8.2 | ·
CC1CN(C2CCN(C(=O)COc3ccc(Cl)cc3)CC2)CC(C)O1 (configuration not stated) | 8.8 | 0.9 | 2.8 | 2.7 | 1
CC(C)NC(=O)c1ccccc1NC(=O)C1COc2ccccc2O1 (configuration not stated) | · | · | · | 3.6 | ·
O=C1CN(c2ccc(Cl)cc2)C(=O)CN1NC(=S)Nc1ccc(Cl)cc1 | -12.9 | 1.1 | -6.2 | 13.5 | 1.1
CCOC(=O)N1CCN(C(=O)c2ccccc2NC(=O)COc2ccccc2C)CC1 | 65.3* | 0.3 | 56.4* | 19.4 | 0.4
c1ccc(Oc2cccc(OCCCCN3CCCC3)c2)cc1 | · | · | · | 27.9 | ·
Cc1cc(C(=O)COC(=O)c2ccc[nH]c2=O)c(C)n1-c1ccc(F)cc1 | · | · | · | 8.5 | ·
CC(=O)Oc1ccc2c(C)cc(=O)oc2c1C(=O)c1ccccc1 | · | · | · | 21.6 | ·
O=C(Cc1ccccc1)NC1c2ccccc2-c2ccccc21 | · | · | · | 10.7 | ·
O=c1c(-c2nnc(SCc3ccc(Cl)cc3)o2)cccn1Cc1ccccc1 | 90.7* | 0.1 | 44.7 | 26.0 | 0.6
O=C(c1ccccc1Cl)N1N=C(c2ccc(Br)cc2)CC1c1nc2ccccc2[nH]1 (configuration not stated) | 50.1* | 0.5 | 67.1* | 7.8 | 0.3
CC1=C(C(=O)OCC2CCCO2)C(c2ccc(C)o2)C2=C(CC(c3ccc(N(C)C)cc3)CC2=O)N1 (configuration not stated) | 55.8* | 0.4 | 54.4* | 3.8 | 0.5
Cc1ccc(OC(=O)C2c3ccccc3Oc3ccccc32)cc1C | · | · | · | 29.5 | ·
Cc1occc1-c1nnc(SCC(N)=O)n1Cc1ccccc1 | 10.8 | 0.9 | 2.3 | 9.0 | 1
COCCn1nnnc1C(C(C)C)N(Cc1ccccc1)Cc1cc2cc(OC)ccc2[nH]c1=O (configuration not stated) | 76.6* | 0.2 | 83.7* | 9.8 | 0.2
CCOC(=O)COc1c(OC)cc(Cl)cc1C1Nc2ccccc2C(=O)N1c1ccc(F)cc1 (configuration not stated) | 67.2* | 0.3 | 90.5* | 8.5 | 0.1
CCOC(=O)c1oc2cccc(O)c2c1CN(Cc1ccccc1)C(C)=O | 66.9* | 0.3 | 25.2 | 6.0 | 0.7
Cc1cc(C)n(-c2nnc(C)c(=O)[nH]2)n1 | -13.6 | 1.1 | -20.1 | 8.3 | 1.2
CCn1c(N2CCN(C(=S)NCCc3ccccc3)CC2)nc2ccccc21 | 55.7* | 0.4 | 36.7 | 12.3 | 0.6
CC(C)C(=O)N1CCN(c2c(Cl)cccc2[N+](=O)[O-])CC1 | 39.1 | 0.6 | 21.4 | 10.5 | 0.8
COc1ccc(C(=O)N2CCOCC2)cc1Br | 8.4 | 0.9 | -130.9 | 18.9 | 2.3*
O=C(Cn1c(SCC(=O)NC2CCCC2)nnc1-c1ccncc1)Nc1ccc2c(c1)OCO2 | 90.7* | 0.1 | 90.6* | 3.7 | 0.1
N#C/C(=C\c1cccc(Cl)c1)c1n[nH]c(Cn2cncn2)n1 | 24.9 | 0.8 | 51.5* | 2.1 | 0.5
CN=C1SC(CC(=O)Nc2sc(C)c(C)c2C(=O)OC)C(=O)N1C (configuration not stated) | 48.0 | 0.5 | 57.6* | 2.2 | 0.4
SMILES | CYP2C19 inh | CYP2C19 act | CYP2C9 inhib | Measles CPE | CYP2C9 act
N#C/C(=C\c1ccc(Sc2nc3ccccc3[nH]2)o1)c1ccccc1 | 86.2* | 0.1 | 95.3* | 23.7 | 0
O=C(N/N=C/c1cccs1)[C@H]1C[C@@H]1c1ccccc1 | · | · | · | 8.7 | ·
CC(C)NS(=O)(=O)c1ccc(NC(=O)NC2CCCCC2)cc1 | · | · | · | 7.2 | ·
CC1CCCN(c2ccc(C(=O)OCC(=O)N3c4ccccc4Sc4ccccc43)cc2[N+](=O)[O-])C1 (configuration not stated) | · | · | · | 10.0 | ·
Oc1c(C=NCc2ccncc2)sc2ccccc12 | 92.0* | 0.1 | 44.5 | 4.0 | 0.6
O=C(/C=C/c1ccncc1)c1ccc(NC(=O)c2ccccc2F)cc1 | · | · | · | 1.2 | ·
O=C(NC1CC1)C1CCN(c2ncnc3c2sc2cccc(F)c23)CC1 | 60.6* | 0.4 | 73.3* | 2.4 | 0.3
CC(=O)c1c(C(C)=O)c(C)n(NC(=O)c2ccccc2O)c1C | -12.0 | 1.1 | 86.3* | 16.0 | 0.1
